Experimental data taken from PubChem BioAssay (NCI).
Values joined by “and” are separate entries in the source; they are usually repeats but may differ in a detail not shown here. Equal entries are not always repeated. About 79,000 compounds went through this panel and 15% of them were active in at least one assay; those are over-represented in the sample as a whole. Active and inactive are the calls of the source. No stated cut-off is given here; in the data, active means growth inhibition above about 70%; inactive means the rest.

Tests used:
[1] = NCI Yeast Anticancer Drug Screen. Data for the rad50 strain (AID 155);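 further: 0% = growth of vehicle-only cultures of the same strain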; details: S. cerevisiae rad50 strain growth inhibition, active compounds read high; at 50.0 µM unless noted
Procedure, shortened: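 Cells are treated with compound, grown, and their growth is then scored against vehicle-only cultures of the same repair-deficient yeast strain.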

[2] = NCI Yeast Anticancer Drug Screen. Data for the mec2-1 strain (AID 157); details: S. cerevisiae mec2-1 strain, active compounds read high; at 50.0 µM unless noted
Procedure, shortened: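 Compounds were applied to mec2-1 yeast cells. Their growth was then compared with that of vehicle-treated cultures to give growth inhibition.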

[3] = NCI Yeast Anticancer Drug Screen. Data for the sgs1 mgt1 strain (AID 161);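 further: 0% = growth of cultures given vehicle only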; details: S. cerevisiae sgs1 mgt1 strain, active compounds read high; at 50.0 µM unless noted
Procedure, shortened: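 Compounds are added to genetically altered yeast, and growth is compared with cultures given vehicle alone to give percent inhibition.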

[4] = NCI Yeast Anticancer Drug Screen. Data for the cln2 rad14 strain (AID 165);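 further: 0% = growth equal to vehicle treated cultures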; details: S. cerevisiae cln2 rad14 strain, active compounds read high; at 50.0 µM unless noted
Procedure, shortened: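 Strain: cln2 rad14 yeast, altered in cell cycle control and DNA damage repair. Read-out: growth inhibition vs vehicle.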

[5] = NCI Yeast Anticancer Drug Screen. Data for the bub3 strain (AID 167); details: S. cerevisiae bub3 mutant strain, active compounds read high; at 50.0 µM unless noted
Procedure, shortened: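 Part of a panel of yeast mutants defective in DNA damage repair or cell cycle regulation. Each strain is grown with compound, and inhibition is calculated relative to solvent-treated cultures.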

[6] = NCI Yeast Anticancer Drug Screen. Data for the mlh1 rad18 strain (AID 175); details: S. cerevisiae mlh1 rad18 strain growth inhibition, active compounds read high; at 50.0 µM unless noted
Procedure, shortened: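 A repair-deficient yeast strain is exposed to test compound, and growth is scored relative to vehicle-treated controls.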

Measured: growth inhibition

CCSC1C(O)C(CO)OC1n1cnc2c(=S)nc[nH]c21 (configuration not stated)
inactive: [1] -3.65% | [2] -28.7% | [3] -2% | [4] 2.6% | [5] 5% | [6] 0.2%

Cc1nc2ccc(Br)cc2c(=O)n1-c1ccc(-c2n[nH]c(=S)n2-c2ccccc2)cc1
inactive: [1] 14% | [2] 13.2% | [3] 13.4% | [4] -27.9% | [5] 6.8% | [6] 42.4%

CCCc1ccc(C)c(Br)c1
inactive: [1] 26.4% | [2] 15.8% | [3] 0.9% | [4] -9.95% | [5] 1.3% | [6] 3.3%

CCC(C)C(NC(=O)Cc1ccccc1)C(=O)O (configuration not stated)
inactive: [1] 4.55% | [2] -9.45% | [3] -4.1% | [4] -23.2% | [5] 8.95% | [6] 5.75%

CS(=O)(=O)c1ccc(/C(=N/N)c2ccccc2)cc1
inactive: [1] 1.65% | [2] 9.65% | [3] 9.2% | [4] 28.2% | [5] 13.5% | [6] 17.4%

COC(=O)C1C(O)C(C)C(O)C(C)(O)/C=C/C=C(C)C(=O)Nc2c(C)c(OC(C)=O)c3c(c2O)C(=O)C(C)=C2OCOC(=C23)C(C)=CC(C)(O)C(O)C(C)C1OC(C)=O (configuration not stated)
inactive: [1] 4.6% | [2] -19.9% | [3] 5.5% | [4] 4.05% | [5] 3.05% | [6] 18.8%

COC1/C=C/OC2(C)Oc3c(C)c(O)c4c(c3C2=O)C(=O)C([N+](=O)[O-])=C(NC(=O)C(C)=C/C=C\C(C)C(O)C(C)C(O)C(C)C(OC(C)=O)C1C)C4=O (configuration not stated)
inactive: [1] 21.7% | [2] 10.4% | [3] 29.4% | [4] 19.6% | [5] 24.4% | [6] 29.6%

CCCCCC1CC(C(C)=O)CN1c1ccc(F)cc1 (configuration not stated)
inactive: [1] -0.95% | [2] 8.4% | [3] 11.8% | [4] 8.7% | [5] -1% | [6] -2%

COC1OC2COC(C)(C)OC2C2OC(C)(C)OC12 (configuration not stated)
inactive: [1] 1.15% | [2] 5.35% | [3] 6.45% | [4] -6.25% | [5] -18.4% | [6] 16.3%

Cc1ccc(C2OC3=C(Nc4ccc([N+](=O)[O-])cc4N3)C2=O)cc1 (configuration not stated)
inactive: [1] 10.1% | [2] 7.75% | [3] 8.65% | [4] 12.8% | [5] -4.35% | [6] 3.25%

O=C1NCCCc2nonc21
inactive: [1] 18.9% | [2] 16.4% | [3] 7.9% | [4] 4% | [5] 4% | [6] 5.2%

CC(C)N(C(=O)c1ccccc1O)C(C)C
inactive: [1] 2.95% | [2] -7.65% | [3] 6.55% | [4] -7.7% | [5] -4.4% | [6] 2%

COC(=O)CCC(=O)Nc1cc(C)ccc1C
inactive: [1] -6.3% | [2] -19.9% | [3] -7.6% | [4] 4.5% | [5] -2.25% | [6] -12.2%

Cn1c(=O)c2nc(SCC(=O)O)n(C)c2n(C)c1=O
inactive: [1] 3.6% | [2] 6.2% | [3] 7.4% | [4] -10.1% | [5] 5.35% | [6] 3.2%

CNC(=O)OCc1c(COC(=O)NC)c(C)n(-c2ccc(Cl)cc2)c1C
active: [3] 83.2% | [5] 84.5% | [6] 91.3%
inactive: [1] 38.8% | [2] 40.4% | [4] 24.6%

CCOC(=O)CNC(=O)C(CCC(=O)N(C)O)NC(=O)CCC(N)C(=O)O (configuration not stated)
inactive: [1] -20.1% | [2] -5.5% | [3] -0.8% | [4] -0.05% | [5] 4.25% | [6] -35.5%

COC(=O)[C@@H]1O[C@H]1c1ccccn1
inactive: [1] 7.9% | [2] 1.1% | [3] -7.95% | [4] -5.75% | [5] 8.95% | [6] 0.1%

O=P(CSCCO)(c1ccccc1)c1ccccc1
inactive: [1] -23.6% | [2] -21.9% | [3] -13.4% | [4] -6.3% | [5] -11.9% | [6] -36.7%

ClCCCN(CCCCl)c1ccc(C=Nc2cccc(Cl)c2)c(Cl)c1
active: [1] 91.1% | [2] 76.6% | [3] 95.5% | [4] 85.2% | [5] 81.5% | [6] 93.5%

O=C1/C(=C/c2ccc(O)cc2)CCc2ccccc21
inactive: [1] -21.6% | [2] -6.35% | [3] -2.1% | [4] 2.75% | [5] 11.9% | [6] -34.2%

O=C1CN(C2OC(CO)C(O)C2O)C(=O)NC1=O (configuration not stated)
inactive: [1] 41.8% | [2] 14.2% | [3] 55.2% | [4] -11.2% | [5] 9.15% | [6] 24.4%

COc1cc(/C=N/NC(=O)c2ccccc2OC)ccc1O
inactive: [1] 41.4% | [2] 17.4% | [3] 22.9% | [4] 20.8% | [5] 27.9% | [6] 17.2%

Clc1nc2n(c1/C=C/c1cccs1)CCS2
inactive: [1] 28.4% | [2] 23.2% | [3] 56.4% | [4] 13.9% | [5] 20.6% | [6] 59.5%

CCCCN(C#N)CCCC
inactive: [1] 3% | [2] 1.75% | [3] 27.6% | [4] -97.3% | [5] -16.1% | [6] -32%

C=CC[Si](CC=C)(OCC)OCC
inactive: [1] 9.65% | [2] -21.9% | [3] 7.05% | [4] 20.7% | [5] -6.9% | [6] 23.2%

CC(=O)Oc1cccc2c1C(=O)c1c(OC(C)=O)cc(C)cc1C2=O
inactive: [1] 10.8% | [2] 5.35% | [3] 1.85% | [4] -0.85% | [5] -41% | [6] -15.6%

CC(=O)CCn1[nH]c(=O)c2ccccc2c1=O
inactive: [1] -2.05% | [2] 7.35% | [3] 1.6% | [4] 7.9% | [5] -3.15% | [6] 10.9%

O=C(Oc1cc2c(cc1Br)OCO2)c1cccc2ccccc12
inactive: [1] 0.85% | [2] -30.3% | [3] 9.8% | [4] -48.7% | [5] 6.95% | [6] -27.2%

O=[N+]([O-])C(C(Cl)=C(Cl)Cl)=C(N1CCOCC1)N1CCOCC1
inactive: [1] -25.2% | [2] -21.1% | [3] -19.1% | [4] -9.6% | [5] 5.1% | [6] 1.85%

CC(=O)OC1CCC2(C)C3CCC4(C)C(C(C)CCCC(C)C)CCC4C3C3CC32C1 (configuration not stated)
inactive: [1] 30.6% | [2] -21.8% | [3] 29.1% | [4] 3.95% | [5] -3.05% | [6] 0.1%

CC(C)N(C(=O)C12C3C4C1C1C2C3C41C(=O)N(C(C)C)C(C)C)C(C)C (configuration not stated)
inactive: [1] -1.85% | [2] -9.2% | [3] -12.9% | [4] -1% | [5] 8.45% | [6] -26.5%

CN(C)CC(C(=O)/C=C/c1ccccc1)C(C)(C)C (configuration not stated)
inactive: [1] -10.4% | [2] -21.9% | [3] -16.2% | [4] 11.6% | [5] -11% | [6] -38.3%

COC1OC(COS(=O)(=O)c2ccc(C)cc2)C(OS(=O)(=O)c2ccc(C)cc2)C(OS(=O)(=O)c2ccc(C)cc2)C1OS(=O)(=O)c1ccc(C)cc1 (configuration not stated)
inactive: [1] -7.45% | [2] -16.5% | [3] -11.7% | [4] -8.6% | [5] 0.75% | [6] 18.6%

CC1CC(C)OC(c2ccccc2Cl)O1 (configuration not stated)
inactive: [1] 24.6% | [2] 12.4% | [3] 6.3% | [4] -8.1% | [5] 12.7% | [6] 25%

Cc1cccc[n+]1C
inactive: [1] 3.45% | [2] 4.35% | [3] 0.05% | [4] -19.2% | [5] 22.9% | [6] 4.05%

CC(=O)N(C(C)=O)N1C(=O)CSC1=S
inactive: [1] -11.1% | [2] -35% | [3] -21.8% | [4] -3.4% | [5] 17.4% | [6] -7.2%

CN(C)c1ccc(-c2c3ccccc3nc3ccccc23)cc1
inactive: [1] -19.4% and -12.1% | [2] 9.35% and -6.05% | [3] 14.2% and -14.2% | [4] 0.05% and -26.1% | [5] 9.95% and -16.1% | [6] -4.7% and 5.8%
